{"source": "PubChem BioAssay (NCATS)", "note": "Values joined by “and” are separate entries in the source; they are usually repeats but may differ in a detail not shown here. Equal entries are not always repeated. Inconclusive results are not listed. Active and inactive are the calls of the source. Calls come from the whole dose curve; as a rule, active = well fitted curve in the direction sought with a large enough effect; inconclusive = small, poorly fitted or top-dose-only effect, or another doubt; inactive = no such curve, though single readings can be large; an effect the other way counts as inactive or inconclusive."}
{"biological_target": "Peroxisome proliferator-activated receptor alpha (Homo sapiens) (UniProt Q07869)", "sequence (Q07869 whole entry, looked up, the tested form may be a part)": "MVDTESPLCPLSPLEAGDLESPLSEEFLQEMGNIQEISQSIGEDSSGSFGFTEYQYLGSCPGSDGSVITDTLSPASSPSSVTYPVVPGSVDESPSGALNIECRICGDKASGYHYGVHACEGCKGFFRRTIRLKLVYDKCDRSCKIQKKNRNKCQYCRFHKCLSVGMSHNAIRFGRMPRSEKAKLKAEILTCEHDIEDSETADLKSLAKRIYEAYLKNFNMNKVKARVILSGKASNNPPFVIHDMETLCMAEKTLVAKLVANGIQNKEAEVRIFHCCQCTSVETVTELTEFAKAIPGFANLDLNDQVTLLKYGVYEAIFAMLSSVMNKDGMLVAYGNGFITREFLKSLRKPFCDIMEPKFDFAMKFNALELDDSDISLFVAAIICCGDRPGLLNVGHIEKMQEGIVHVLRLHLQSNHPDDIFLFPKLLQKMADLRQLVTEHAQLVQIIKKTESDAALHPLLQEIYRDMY", "experiment": "qHTS assay for small molecule agonists of the peroxisome proliferator-activated receptor alpha (PPARalpha) signaling pathway (AID 651778); note: % of control where 0% means no effect", "conditions": "PathHunter PPARalpha complementation, chemiluminescence, 6 h; hits give high values", "outline": "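Enzyme-fragment complementation assay in which ligand-bound PPARalpha translocates and forms an active enzyme that generates chemiluminescence. Cells were plated overnight, exposed to compound for 6 hr at 37 C, and then given detection reagent for 60 min at room temperature.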"}
{"compound": "Brc1ccccc1", "max response": "-0.353% (inactive) and -0.0548% (inactive)"}
{"compound": "CCOP(=S)(OCC)SCSC(C)(C)C", "max response": "-1.59% (inactive) and -3.9% (inactive)"}
{"compound": "C=C(C)C#N", "max response": "-3.42% (inactive) and 0.836% (inactive)"}
{"compound": "CCSC(=O)Cl", "max response": "0.356% (inactive)"}
{"compound": "Cc1cccc([N+](=O)[O-])c1", "max response": "-3.99% (inactive) and -0.65% (inactive)"}
{"compound": "Nc1c(Cl)c(Cl)nc(C(=O)O)c1Cl", "max response": "0.0872% (inactive) and -2.27% (inactive) and -1.09% (inactive)"}
{"compound": "CC(C)(C)OOC(C)(C)C", "max response": "0.694% (inactive)"}
{"compound": "C=C(C)C(=O)OCC1CO1", "note": "(stereo not drawn)", "max response": "-4.83% (inactive)"}
{"compound": "Cc1ccc([N+](=O)[O-])cc1C", "max response": "-4.21% (inactive) and -1.01% (inactive)"}
{"compound": "O=[N+]([O-])c1ccc(Cl)c(Cl)c1", "max response": "-3.39% (inactive)"}
{"compound": "C=CC(=C)C", "max response": "4.78% (inactive)"}
{"compound": "Cc1ccc2ccccc2c1", "max response": "-0.593% (inactive)"}
{"compound": "Nc1ccccc1Cl", "max response": "-2.66% (inactive)"}
{"compound": "Clc1ccc2ccccc2c1", "max response": "0.9% (inactive)"}
{"compound": "[O-][Br+2]([O-])O", "max response": "8.01% (inactive) and -0.25% (inactive)"}
{"compound": "Clc1nc(Cl)nc(Nc2ccccc2Cl)n1", "max response": "1.31% (inactive) and 8.11% (inactive)"}
{"compound": "OCC1CO1", "note": "(stereo not drawn)", "max response": "-0.572% (inactive) and -0.317% (inactive)"}
{"compound": "C=CCOC(=O)c1ccccc1N", "max response": "1.13% (inactive)"}
{"compound": "CC(C)(c1ccccc1)c1ccc(O)cc1", "max response": "-2.53% (inactive) and 0.007% (inactive)"}
{"compound": "CCN(CC)c1ccccc1", "max response": "-1.88% (inactive)"}
{"compound": "S=C=Nc1cccc2ccccc12", "max response": "5.47% (inactive)"}
{"compound": "N#CCCCl", "max response": "-3.2% (inactive) and -4.12% (inactive)"}
{"compound": "O=NN(CCO)CCO", "max response": "-4.3% (inactive)"}
{"compound": "Cc1ccccc1N", "max response": "-4.65% (inactive) and -3.69% (inactive)"}
{"compound": "C=CCOC(C)=O", "max response": "7.33% (inactive)"}
{"compound": "CCCC(=O)Cl", "max response": "-5.49% (inactive)"}
{"compound": "NC(=S)Nc1ccccc1", "max response": "-6.31% (inactive) and -5.47% (inactive) and -0.622% (inactive)"}
{"compound": "O=C(Cl)/C=C/C(=O)Cl", "max response": "-3.04% (inactive)"}
{"compound": "C=C(Cl)Cl", "max response": "-2.47% (inactive)"}
{"compound": "ClCBr", "max response": "-7.14% (inactive)"}
{"compound": "COc1ccc(C=O)cc1OC", "max response": "0.927% (inactive) and -2.24% (inactive)"}
{"compound": "C=CC(=O)OCC", "max response": "-5.18% (inactive)"}
{"compound": "c1nc[nH]n1", "max response": "7.97% (inactive)"}
{"compound": "c1ccc2c(c1)CCCC2", "max response": "-0.424% (inactive)"}
{"compound": "CCCSC(=O)Cl", "max response": "-0.0229% (inactive)"}
{"compound": "Clc1cccc(C(Cl)(Cl)Cl)n1", "max response": "-0.105% (inactive) and 0.0446% (inactive)"}
{"compound": "O=NN(c1ccccc1)c1ccccc1", "max response": "3.69% (inactive) and -0.619% (inactive)"}
{"compound": "C1CCC2CCCCC2C1", "note": "(stereo not drawn)", "max response": "-8.42% (inactive)"}
{"compound": "CC(O)CCl", "note": "(stereo not drawn)", "max response": "-0.405% (inactive) and -1.63% (inactive)"}
{"biological_target": "Nuclear receptor ROR-gamma (Homo sapiens) (UniProt P51449)", "sequence (P51449 whole entry, looked up)": "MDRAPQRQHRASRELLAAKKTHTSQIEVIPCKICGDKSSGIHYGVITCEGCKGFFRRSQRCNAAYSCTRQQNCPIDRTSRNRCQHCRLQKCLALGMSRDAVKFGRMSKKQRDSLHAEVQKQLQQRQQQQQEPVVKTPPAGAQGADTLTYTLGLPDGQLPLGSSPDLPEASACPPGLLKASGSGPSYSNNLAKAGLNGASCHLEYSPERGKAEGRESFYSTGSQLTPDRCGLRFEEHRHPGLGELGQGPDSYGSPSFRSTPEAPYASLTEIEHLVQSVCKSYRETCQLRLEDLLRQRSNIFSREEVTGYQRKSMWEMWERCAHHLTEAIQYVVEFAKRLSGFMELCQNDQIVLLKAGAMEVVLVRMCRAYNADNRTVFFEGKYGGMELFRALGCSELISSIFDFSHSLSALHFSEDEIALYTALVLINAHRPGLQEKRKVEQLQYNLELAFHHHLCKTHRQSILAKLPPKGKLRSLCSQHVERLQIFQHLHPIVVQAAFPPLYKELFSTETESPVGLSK", "experiment": "qHTS assay for small molecule antagonists of the retinoid-related orphan receptor gamma (ROR-gamma) signaling pathway (AID 651802); note: % is set by controls: 0 for no effect and ±100 for the full control effect; nearly all actives have a fitted effect of over 60% in size", "conditions": "ROR-gamma antagonist cell reporter assay; series mostly up to 92.2 µM; activity change, negative = inhibition: at the top concentration", "outline": "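CHO cells carrying TET-inducible ROR-gamma and an ROR response element–luciferase reporter were exposed to compound, then induced with doxycycline. After 16hr at 37C, luminescence was read; lower signal indicates antagonism.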"}
{"compound": "Brc1ccccc1", "activity change, negative = inhibition": "15.4% (inactive)"}
{"compound": "C=C(C)C#N", "activity change, negative = inhibition": "-0.128% (inactive)"}
{"compound": "CCSC(=O)Cl", "activity change, negative = inhibition": "-7.07% (inactive)"}
{"compound": "Nc1c(Cl)c(Cl)nc(C(=O)O)c1Cl", "activity change, negative = inhibition": "-9.61% (inactive)"}
{"compound": "CC(C)(C)OOC(C)(C)C", "activity change, negative = inhibition": "1.41% (inactive)"}
{"compound": "C=C(C)C(=O)OCC1CO1", "note": "(stereo not drawn)", "activity change, negative = inhibition": "5.4% (inactive)"}
{"compound": "Cc1ccc([N+](=O)[O-])cc1C", "activity change, negative = inhibition": "14.6% (inactive)"}
{"compound": "O=[N+]([O-])c1ccc(Cl)c(Cl)c1", "activity change, negative = inhibition": "27.7% (inactive)"}
{"compound": "C=CC(=C)C", "activity change, negative = inhibition": "-10.2% (inactive)"}
{"compound": "Cc1ccc2ccccc2c1", "activity change, negative = inhibition": "-6.24% (inactive)"}
{"compound": "Nc1ccccc1Cl", "activity change, negative = inhibition": "7.96% (inactive)"}
{"compound": "Clc1ccc2ccccc2c1", "activity change, negative = inhibition": "7.98% (inactive)"}
{"compound": "[O-][Br+2]([O-])O", "Potency": "inactive"}
{"compound": "Clc1nc(Cl)nc(Nc2ccccc2Cl)n1", "activity change, negative = inhibition": "20.1% (inactive)"}
{"compound": "OCC1CO1", "note": "(stereo not drawn)", "activity change, negative = inhibition": "4.63% (inactive)"}
{"compound": "C=CCOC(=O)c1ccccc1N", "activity change, negative = inhibition": "-19.1% (inactive)"}
{"compound": "C=CC(N)=O", "Potency": "inactive"}
{"compound": "CC(C)(c1ccccc1)c1ccc(O)cc1", "activity change, negative = inhibition": "-20.3% (inactive)"}
{"compound": "CCN(CC)c1ccccc1", "activity change, negative = inhibition": "-14.8% (inactive)"}
